Screens: PubChem BioAssay, several laboratories
Most compounds without a hit are left out; they make up all but 2.4% or so of the library.
TLR4 MyD88 comp – blocks binding of human TLR4 to MyD88; O00206+Q99836; HeLa CL3-4 TLR4/MyD88 BLA complementation, FRET ratio; inhibition, % at 8.4 µM; 200,000 tested, 0.18% active; AID 861; in the data active = inhibition above about 25%;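 also: 0% = vehicle and 100% = reference inhibitor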
ANO1 block – mouse TMEM16A channel inhibition, primary screen; HEK293 TMEM16A/YFP iodide influx fluorescence, ionomycin; AID 588511; 310,000 tested, 1.2% active; normalized B-score (activity score, 25-100; higher = stronger inhibition) at 10 µM; Q8BHY3;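 active = ratio plate-corrected score three or more library SD toward inhibition, starting fluorescence score within five deviations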;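 also: score derived from kinetic fluorescence span divided by baseline fluorescence per well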
HTR2A ag – activates the mouse 5-HT2A serotonin receptor. P35363. CHO-K1 mHTR2A beta-arrestin complementation, luminescence; percent of 30 µM serotonin response. activation, % at 7.6 µM. 360,000 tested, 0.66% active;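 active = activation above a run cutoff, the mean activation of all tested compounds plus 3 SD, cut at about 14% in these data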;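 also: 0% = plate median of compound wells and 100% = 30 µM serotonin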
ANO1 activ – mouse TMEM16A channel activation, primary screen | AID 623877 | 340,000 tested, 0.3% active | Q8BHY3 | HEK293 TMEM16A/YFP-H148Q/I152L, iodide quench fluorescence; stronger effect = lower value | B-score at 10 µM;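 active = fluorescence-ratio B-score plate-corrected deviation score at least 3 library SD below zero, with starting fluorescence score within 5 deviations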;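 also: channel opened by trigger with iodide after compound preincubation; score built on the fluorescence ratio of max minus min over baseline; more negative score means more quench and so TMEM16A activation or potentiation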
NOD2-RIPK2 inh – NOD2-RIPK2 protein interaction inhibition. AID 624267. O43353. 360,000 tested, 0.38% active. inhibition, % at 4.98 µM. CHO BLA complementation NOD2-RIPK2, CCF4 ratio; in the data active = inhibition above about 21%;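 also: 0% = vehicle only and 100% = reference blocker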
TLR9-MyD88 block – inhibitors of human TLR9-MyD88 binding; Q9NR96+Q99836; CHO BLA complementation TLR9-MyD88, CCF4 FRET ratio; inhibition, % at 4.98 µM; 340,000 tested, 0.21% active;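 active = inhibition above the mean over all tested compounds plus 3 SD, cut at about 21% in these data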;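 also: 0% = DMSO only wells and 100% = clavulanate BLA inhibitor control wells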
TMEM16A reconf – TMEM16A (mouse) chloride channel inhibition, re-confirmation; inhibition, % at 10 µM; AID 652189; shares compounds with ANO1 block; HEK293 TMEM16A/YFP-H148Q, iodide quench fluorescence; ionomycin added to raise cell calcium; 2,300 tested, 39% active;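 active = mean duplicate percent inhibition, scaled so buffer wells are 0 and the reference blocker 100, over three buffer SD above buffer mean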
TMEM16A Ca cntr – calcium mobilization counter-screen hit for TMEM16A inhibitor series; 2,300 tested, 2% active; calcium response (% of ionomycin), % at 10 µM; shares compounds with ANO1 block; TMEM16A/YFP HEK293, Fluo4 calcium mobilization;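 active = duplicate-averaged calcium signal over 20% of the ionomycin maximum, relative to buffer baseline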;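 also: each well's signal is peak minus trough fluorescence divided by its pre-addition baseline; 0% = buffer wells and 100% = ionomycin wells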
Parental YFP cnt – parental YFP-HEK293 iodide quench counter-screen activity; shares compounds with ANO1 block; 2,300 tested, under 10 active; ionomycin; YFP ratio F(max-min)/F0 at 10 µM; AID 652233;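 active = yellow fluorescent protein signal ratio exceeding the buffer control mean by over 5 SD of those controls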;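 also: ratio is mean of duplicate wells from kinetic YFP trace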
ClC-1 inh – rat ClC-1 inhibition, TMEM16A specificity screen; ratio percent, % at 10 µM; CHO ClC-1-YFP, iodide influx fluorescence quench; iodide control reads 0, buffer control 100; 2,300 tested, under 10 active; shares compounds with ANO1 block;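 active = duplicate-mean ratio percent above the mean of iodide-only control wells, which defines zero, plus 5 of their SD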;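 also: higher percent means stronger block of ClC-1 iodide influx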
An asterisk follows results filed as active; i = inactive; . = no result shown.

SMILES | TLR4 MyD88 comp | ANO1 block | HTR2A ag | ANO1 activ | NOD2-RIPK2 inh | TLR9-MyD88 block | TMEM16A reconf | TMEM16A Ca cntr | Parental YFP cnt | ClC-1 inh
Cc1ccc(S(=O)(=O)N(C)c2ccc3ccccc3c2)cc1 | -1.0 | 100* | -3.1 | i | 9.0 | -3.1 | i | i | -0.914 | -10.0
CCCc1nc2c(sc3nc4c(cc32)COC(C)(C)C4)c(=O)n1Cc1ccco1 | -7.2 | 25* | 0.4 | i | -7.9 | 1.7 | 47.0%* | i | -1.15 | -13.0
CCC(C)Oc1nc(C)cc(C)c1S(=O)(=O)c1ccccc1C (configuration not stated) | 2.7 | 100* | -6.0 | i | -5.5 | -5.4 | i | i | -0.623 | -13.0
C/C(CC(=O)Nc1ccc2c(c1)OCCO2)=N\NC(=O)COc1cccc(C)c1 | . | i | -8.7 | i | 1.6 | -0.5 | . | . | . | .
CCCn1c2ccc(C)cc2c2nnc(SCCN3CCCCC3)nc21 | . | . | 2.7 | i | 5.2 | -11.7 | . | . | . | .
O=C(c1ccncc1)c1ccc(N2CCN(C3CC(=O)N(Cc4ccccc4)C3=O)CC2)cc1 (configuration not stated) | 1.7 | 100* | 3.7 | i | 7.1 | -9.2 | 25.0%* | i | -0.885 | -6.0
CN(C)S(=O)(=O)c1cc(NC(=O)CSc2nn(-c3ccc(Cl)cc3)c(=S)s2)ccc1Cl | -1.5 | i | -5.2 | i | 3.6 | -8.8 | . | . | . | .
COc1ccc(S(=O)(=O)N2CCN=C2SCc2cccc(C)c2)cc1 | . | 25* | -4.2 | i | -0.6 | -7.8 | i | i | -1.18 | -8.0
c1ccc2c(c1)ccc1nnc(SCc3ccc4c(c3)OCCO4)n12 | 12.4 | i | 2.4 | i | 4.0 | -2.7 | . | . | . | .
CC(SC1CCCC1)C(=O)Nc1ccnn1C(C)C (configuration not stated) | -8.9 | i | -0.3 | i | -2.7 | 0.2 | i | i | -1.08 | -2.5
COc1cccc(C(=O)Nc2ccc(Cl)c(C(F)(F)F)c2)c1 | 3.6 | 25* | -5.5 | i | -2.1 | -5.5 | 18.0%* | i | -0.981 | -14.0
COc1cc2c(cc1OC)C(C)N(CC(=O)Nc1ccc(S(=O)(=O)N3CCCC3)cc1)CC2 (configuration not stated) | . | i | 4.5 | i | -2.2 | -12.6 | . | . | . | .
CC(=O)CC(C)(C)S(=O)(=O)c1ccc(NC(C)=O)cc1 | 3.2 | i | 4.7 | i | -1.4 | -9.3 | . | . | . | .
CCOC(=O)C1CCN(c2nc(-c3ccccc3)nc3c2oc2ccccc23)CC1 | -4.2 | i | -2.9 | i | 6.0 | -10.1 | . | . | . | .
O=C(Nc1ccc(S(=O)(=O)Nc2ccc(F)cc2)cc1)c1ccc(CN2CCOCC2)cc1 | -1.0 | 25* | -1.0 | i | -2.6 | 1.0 | 39.0%* | i | -0.903 | -15.0
Cn1c(=O)oc2cc(S(=O)(=O)N3CCc4ccccc4C3)ccc21 | . | i | -1.8 | i | -7.0 | 0.2 | . | . | . | .
O=S(=O)(N[C@@H]1C[C@H]2CC[C@@H]1C2)c1cccs1 | 14.1 | i | -0.5 | i | 0.5 | 0.1 | . | . | . | .
Cc1sc(NC(=O)CSc2nnc3scc(-c4ccccc4)n23)c(C#N)c1C | 0.4 | 25* | 2.1 | i | -5.1 | 6.2 | i | i | -1.09 | -8.5
O=C(c1ccc(-c2ccccc2)cc1)c1ccccc1C(=O)N1CCOCC1 | -2.1 | 100* | -2.4 | i | -0.4 | -2.2 | i | i | -1.2 | -9.5
CSc1ccccc1-c1nnc(-c2ccc(C)cc2)o1 | -3.6 | 25* | 0.8 | i | -16.3 | 0.5 | i | i | -1.2 | 3.0
COCCCn1c(=O)/c(=C\c2ccccc2OC(F)F)s/c1=C(/C#N)C(=O)N1CCOCC1 | -10.4 | i | -3.0 | i | -2.8 | -6.0 | . | . | . | .
COCCn1c(C)cc(C(=O)CSc2ncn[nH]2)c1C | -7.0 | 100* | 0.0 | i | -0.7 | 1.1 | i | i | -1.14 | -7.0
COc1ccc(-c2noc(CN(C(=O)c3ccc4c(c3)OCO4)C(C)C)n2)cc1 | . | i | -3.2 | i | -4.7 | 6.4 | . | . | . | .
CCN(CC(=O)Nc1ccc(N2CCOCC2)cc1)C(=O)c1ccc(C(F)(F)F)cc1 | 9.7 | i | -2.2 | i | -5.2 | -0.6 | . | . | . | .
CC1(C(=O)NS(=O)(=O)C2CC2)CCCN(C(=O)/C=C/c2ccccc2)C1 (configuration not stated) | . | . | -2.4 | . | -9.7 | . | . | . | . | .
SMILES | TLR4 MyD88 comp | ANO1 block | HTR2A ag | ANO1 activ | NOD2-RIPK2 inh | TLR9-MyD88 block | TMEM16A reconf | TMEM16A Ca cntr | Parental YFP cnt | ClC-1 inh
CCNC(=O)C(=O)NCC1CCCN1S(=O)(=O)c1cccs1 (configuration not stated) | . | i | -6.0 | i | -12.2 | -9.5 | . | . | . | .
Cc1ccc(SCCNC(=S)Nc2ccccc2)cc1 | -17.9 | i | -6.3 | i | 5.6 | -1.6 | . | . | . | .
CCC1(C)Cc2c(sc3[nH]c(=O)[nH]c(=O)c23)CS1 (configuration not stated) | 15.9 | 100* | 7.2 | i | 0.6 | -11.3 | i | i | -1.13 | -9.5
O=C(CSc1ccc(Cl)cc1Cl)N1CCC(c2nc3ccccc3s2)CC1 | -13.9 | 100* | -0.9 | i | -5.7 | -2.3 | i | i | -0.977 | -6.0
Cc1ccc(S(=O)(=O)Nc2ccc(Cl)cc2C(=O)c2ccccc2)cc1 | -1.7 | 25* | -2.4 | i | -9.4 | -6.3 | i | i | -0.856 | -6.0
COc1ccc2c(c1)CCc1c(C(=O)NC3CCCCC3)noc1-2 | 4.7 | 100* | 4.8 | i | -2.4 | -0.3 | i | i | -0.841 | -4.5
CCC(=O)N1CCN(c2ccc(Cl)cc2NC(=O)c2ccc(Br)o2)CC1 | -14.0 | i | -1.0 | i | 2.5 | -7.0 | . | . | . | .
CCCC(CCC(=O)Nc1ccn(-c2ccccc2)n1)C(=O)O (configuration not stated) | . | i | 5.8 | i | -11.7 | -9.3 | . | . | . | .
C=CCOc1ccc(/C=C2\SC(=S)N(NS(=O)(=O)c3ccccc3)C2=O)cc1 | . | 100* | 4.6 | i | 1.4 | -0.7 | 88.5%* | i | -1.09 | -48.5
Cc1nn(-c2ccccc2)c(Cl)c1C(=O)Nc1nnc(C2CCCC2)s1 | -6.5 | 25* | -6.6 | i | -1.6 | -1.4 | i | i | -1.13 | -16.5
C/C(=N\Nc1ccc([N+](=O)[O-])cc1)c1ccc(N)cc1 | 10.4 | i | -3.3 | i | 20.1 | 10.1 | . | . | . | .
